# Laboratory results taken from PubChem BioAssay (NCI).
# This is part of a sample that, as a whole, favours compounds with a hit. Of some 83,000 tested, about 20% had one in any assay.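 The test compound was applied at a single concentration to cells in 96-well plates for 48 hours, and percent growth was recorded.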 Values without a mark were called inactive. Activity calls are given as the source filed them. Rule for the calls: active = growth percent below 10; inactive = the rest.
# Columns and labels:
# Test in all cases: NCI-60 one-dose screen, 48 h (100 = growth as untreated, 0 = no growth, -100 = all killed)
# Conditions in all cases: 10 µM
# DU-145 prostate = system: DU-145 prostate
# K-562 leukemia = system: K-562 leukemia
# MALME-3M melanoma = system: MALME-3M melanoma
# MDA-MB-231 breast = system: MDA-MB-231 breast
# RXF 393 renal = system: RXF 393 renal
# SF-268 CNS = system: SF-268 CNS
# SF-295 CNS = system: SF-295 CNS
# SF-539 CNS = system: SF-539 CNS
# UACC-257 melanoma = system: UACC-257 melanoma
# M14 melanoma = system: M14 melanoma
SMILES,growth (DU-145 prostate),growth (K-562 leukemia),growth (MALME-3M melanoma),growth (MDA-MB-231 breast),growth (RXF 393 renal),growth (SF-268 CNS),growth (SF-295 CNS),growth (SF-539 CNS),growth (UACC-257 melanoma),growth (M14 melanoma)
CCCCOC(=O)c1ccc(C(C)C)cc1,106%,106%,87%,109%,112%,100%,101%,96.6%,77.3%,96.5%
O=[N+]([O-])c1ccccc1N=Nc1ccc(O)cc1O,117%,120%,109%,119%,121%,118%,107%,113%,103%,110%
COc1ccc(-c2cc3c(nn2)-c2ccccc2C3=O)cc1,21.2%,21.9%,-21.1% (active),59.5%,71.8%,39.1%,-40.7% (active),82.1%,69.6%,42.9%
O=C(/C=C/C(=O)c1ccccc1)c1ccccc1,115%,41.9%,131%,110%,118%,107%,99%,114%,119%,111%
Cc1cc(O)ccc1O,114%,94.1%,101%,87.3%,112%,102%,129%,95.5%,99.5%,96.4%
NCC(=O)CCC(=O)O,121%,109%,101%,107%,98.3%,101%,106%,110%,105%,113%
Oc1ccc(N=Nc2ccc(Br)cc2)c(O)c1,-11.8% (active),6.18% (active),36.2%,41.9%,-58.3% (active),30.8%,15.4%,-18.6% (active),20.6%,-19.2% (active)
O=C(Nc1cc(-c2ccccc2)[nH]n1)c1ccc(Cl)cc1,77.6%,61.1%,92.6%,114%,32.4%,74.2%,71.2%,66.2%,77.9%,64.4%
C/C(=C\c1cc(Cl)ccc1OCC(=O)O)[N+](=O)[O-],108%,105%,127%,123%,134%,103%,108%,109%,102%,103%
NC(=S)N/N=C/c1ccc(N)cc1,108%,98.7%,104%,97%,107%,97.1%,102%,103%,82.9%,98.4%
O=C(O)c1cc([N+](=O)[O-])ccc1Cl,121%,97.7%,131%,101%,112%,114%,101%,105%,99.5%,114%
Cc1ccc(O)c(C(=O)c2ccccc2)c1,112%,122%,130%,90.6%,110%,101%,106%,101%,96.4%,95.8%
O=C(/C=C\c1ccc(O)cc1)c1ccccc1,101%,99.2%,82.7%,92.4%,110%,90%,110%,92.3%,98%,72.8%
O=C1N(C[P+](c2ccccc2)(c2ccccc2)c2ccccc2)CCCN1C[P+](c1ccccc1)(c1ccccc1)c1ccccc1,117%,93.9%,103%,90.8%,113%,115%,96.4%,106%,101%,98.2%
Cc1cc2nc(CO)[nH]c2cc1C,104%,111%,144%,109%,89.8%,88.7%,121%,107%,92%,107%
O=C(O)CCC(=O)OC(C1CO1)C(OC(=O)CCC(=O)O)C1CO1 (stereo not given),105%,103%,86.9%,130%,99.9%,105%,92.3%,95.2%,85%,98.9%
CC1OC(Oc2c(-c3ccc(O)c(O)c3)oc3cc(O)cc(O)c3c2=O)C(O)C(O)C1O (stereo not given),109%,103%,110%,107%,110%,104%,105%,110%,104%,106%
NC(C(=O)O)C(O)c1ccco1 (stereo not given),115%,105%,98.6%,117%,105%,116%,108%,110%,102%,105%
COc1cc2nn(-c3ccccc3N)nc2cc1OC,107%,99.3%,103%,116%,87%,100%,105%,96.5%,107%,107%
COC(=O)c1ccccc1N(C)C,108%,81.4%,101%,112%,118%,107%,98.7%,115%,103%,102%
O=[N+]([O-])c1ccc(Cl)c(S(=O)(=O)O)c1,109%,100%,120%,110%,126%,105%,112%,97.8%,96.6%,107%
O=C(O)[C@@H]1[C@H]2C[C@H]3c4[nH]c5ccccc5c4CCN3C[C@@H]2CC[C@@H]1O,106%,129%,66.1%,108%,111%,107%,99.2%,108%,105%,91.5%
Cc1cccc(CO)c1,98.1%,97.7%,104%,104%,121%,95.4%,100%,108%,99.9%,108%
N#CCc1ccc([N+](=O)[O-])cc1,113%,114%,148%,100%,113%,106%,95.3%,101%,74%,101%
CCOC(=O)c1[nH]c(C)c(C(=O)O)c1C,114%,102%,122%,107%,115%,105%,122%,105%,111%,124%
[O-][N+](=Nc1cccc(Cl)c1)c1cccc(Cl)c1,108%,133%,101%,102%,102%,110%,104%,92.8%,117%,96.4%
O=C1c2ccccc2C(=O)c2c1ccc(C(=O)O)c2[N+](=O)[O-],107%,77.3%,98.1%,79%,128%,111%,105%,96%,105%,87.2%
O=C1Cc2cc(O)ccc2O1,118%,96.6%,92.5%,106%,114%,106%,160%,101%,103%,98.9%
OC(c1ccccn1)C(O)c1ccccn1 (stereo not given),115%,96.8%,122%,108%,123%,102%,118%,102%,102%,103%
c1cc[n+](C2c3ccccc3C([n+]3ccccc3)c3ccccc32)cc1 (stereo not given),91.7%,72.9%,53.1%,70.6%,61.6%,23%,52%,27.9%,80.1%,96%
